Records with an inconclusive call do not appear. Active and inactive are the calls of the source. The call rests on the fitted dose curve; in most records, active means well fitted curve in the direction sought with a large enough effect in the signal ratio; inconclusive means small, poorly fitted or top-dose-only effect, or effect the other way, or a change in a side signal; inactive means no such curve, though single readings can be large or run the other way; the % refers to the signal ratio.
The compounds below were run against Lutropin-choriogonadotropic hormone receptor (Homo sapiens) (UniProt P22888) (assay: Counterscreen for Agonists of Thyroid Stimulating Hormone Receptor: HTRF Activity in a Luteinizing Hormone Receptor Cell Line). Conditions: HEK293-LHR cells, cAMP HTRF ratio, 30 min; series mostly up to 91.7 µM; activation (cAMP increase): at the top concentration.
Sequence of Lutropin-choriogonadotropic hormone receptor (Homo sapiens) (P22888 whole entry, looked up): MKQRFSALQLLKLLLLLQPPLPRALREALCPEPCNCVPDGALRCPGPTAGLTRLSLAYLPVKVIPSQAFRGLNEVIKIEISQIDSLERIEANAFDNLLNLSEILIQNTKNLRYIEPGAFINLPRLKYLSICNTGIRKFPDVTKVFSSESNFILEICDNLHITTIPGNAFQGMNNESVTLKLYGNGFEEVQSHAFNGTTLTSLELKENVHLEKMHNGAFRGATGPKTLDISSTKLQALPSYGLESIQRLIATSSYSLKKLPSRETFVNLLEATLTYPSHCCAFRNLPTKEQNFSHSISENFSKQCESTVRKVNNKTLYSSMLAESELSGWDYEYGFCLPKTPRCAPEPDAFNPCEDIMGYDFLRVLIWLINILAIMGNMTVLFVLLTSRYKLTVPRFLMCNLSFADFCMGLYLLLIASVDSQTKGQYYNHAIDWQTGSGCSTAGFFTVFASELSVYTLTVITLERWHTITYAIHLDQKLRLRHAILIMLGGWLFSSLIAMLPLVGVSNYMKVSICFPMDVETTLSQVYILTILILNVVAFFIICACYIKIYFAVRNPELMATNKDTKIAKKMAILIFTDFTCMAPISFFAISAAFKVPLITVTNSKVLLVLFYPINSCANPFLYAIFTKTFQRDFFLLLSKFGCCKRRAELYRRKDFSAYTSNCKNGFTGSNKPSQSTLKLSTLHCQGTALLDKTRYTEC
From the text: NIH Chemical Genomics Center [NCGC] NIH Molecular Libraries Screening Centers Network [MLSCN] MLSCN Grant: 1 X01 MH080680-01 PI Name: Dr. Marvin Gershengorn, NIH NCGC Assay Overview: Confirmation of Thyroid Stimulating Hormone Receptor Agonists TSH is an alpha/beta heterodimeric glycoprotein hormone secreted from the anterior pituitary gland which belongs to the glycoprotein hormone family. The actions of TSH are mediated by a seven-transmembrane receptor, which upon TSH binding couples preferentially to the G-alpha (s) protein (Gs), resulting in activation of adenylate cyclase and increase in cyclic adenosine 3', 5' monophosphate (cAMP). The TSH receptor (THSR) is mainly expressed in thyroid follicular cells and regulates their growth and function. Recombinant TSH is used to activate TSHR in patients with thyroid cancer receiving thyroid hormone suppression therapy and to screen for residual tumor after surgery, but it is expensive and must be administered intramuscularly. An orally active small molecule TSHR agonist would serve as an invaluable research tool for studying TSHR pharmacology and physiology, and would have multiple advantages in therapeutic settings. However, no selective small molecule agonist of the TSH receptor exists, and no small molecule screen for TSHR agonists has ever been reported. In order to confirm specificity of the compounds to the TSHR, a confirmatory assay was conducted on a similar family member, the Luteinizing Hormone (LH) receptor, transfected into a HEK 293 cell line, using an orthogonal detection technology to measure cAMP stimulation: antibody-based Homogeneous Time Resolved Fluorescence (HTRF).
NCGC Assay Protocol Summary: Homogeneous Time Resolved Fluorescence (HTRF) cAMP Assay. HEK 293 cells stably transfected with a vector containing the LH receptor and maintained under hygromycin selection were obtained from the laboratory of Dr. Marvin Gershengorn. Compounds were assayed using a HTRF cAMP detection kit (Cisbio) on the LH receptor transfected cell line. Briefly, 750 cells were plated in 2.5 ul/well of complete media (DMEM containing 10 % FCS, and 100 uM RO 20-1724) in 1536 well solid bottom white plates and 23 nl/well compound in DMSO solution or controls was added. Following 30 minute incubation at room temperature, 2.5 ul/well of labeled d2 cAMP and 2.5 ul/well of anti-cAMP antibody (both diluted 1:20 in lysis buffer) were added to each well using a flying reagent dispenser (Aurora Discovery, San Diego) . Plates were measured using the Envision plate reader (PerkinElmer, Boston, MA) with excitation at 330 nm and emissions of 615 nm and 660 nm. Keywords: Luteinizing hormone LH, Thyroid-stimulating hormone TSH, TSHR, TSHR agonist, quantitative high throughput screening, qHTS, HTS, probe identification, CNG, cAMP, cyclic nucleotide gated ion channel PubChem

SMILES | activation (cAMP increase)
COc1ccc(C(=O)N(Cc2ccco2)Cc2cccs2)cc1 | 3.2% (inactive)
O=C1CC(c2ccccc2)CC2=C1C(c1ccco1)n1nc(C(F)(F)F)nc1N2 (configuration not stated) | 3.49% (inactive)
NC(=O)c1nsc(C(=O)N(CC(=O)NCc2ccc3c(c2)OCO3)C2CCCC2)c1N | 2.94% (inactive)
O=C(COC(=O)C12CC3CC(CC(C3)C1)C2)NCc1ccco1 | 2.36% (inactive)
COc1ccc(C(=O)N(Cc2ccco2)Cc2cccs2)c(O)c1 | 2.94% (inactive)
O=C(COC(=O)C12CC3CC(CC(O)(C3)C1)C2)NCc1ccco1 | 1.68% (inactive)
NC(=O)c1nsc(C(=O)N(CC(=O)NCc2ccc3c(c2)OCO3)C2CCCCC2)c1N | 1.56% (inactive)
COc1ccc(C2Nc3ccccc3C(=O)N2Cc2ccco2)cc1COc1ccc(NC(C)=O)cc1 (configuration not stated) | 3.62% (inactive)
CCn1c(=O)c(C(=O)CN2CCCc3ccccc32)c(N)n(Cc2ccccc2)c1=O | 2.69% (inactive)
Cc1nn(-c2ccccc2)c(N2CCCC2)c1/C=N/n1cnc2scc(-c3ccccc3)c2c1=O | 2.52% (inactive)
O=C1CC(c2ccco2)CC2=C1C(c1ccccc1)n1nc(C(F)(F)F)nc1N2 (configuration not stated) | 2.99% (inactive)
COc1cc(OC)c(C(=O)N(Cc2ccco2)Cc2cccs2)cc1OC | 1.72% (inactive)
COc1ccc(C2Nc3ccccc3C(=O)N2Cc2ccco2)cc1COc1c(C)cccc1C (configuration not stated) | 2.23% (inactive)
O=C1C2C3CCCC3=C3CCCC3C2C(=O)N1c1ccc(F)cc1 (configuration not stated) | 0.715% (inactive)
O=c1c2c(-c3ccccc3)csc2ncn1/N=C/c1cn(-c2ccccc2)nc1-c1cccs1 | 1.85% (inactive)
O=C1C2C3CCCC3=C3CCCC3C2C(=O)N1c1ccc(Cl)cc1 (configuration not stated) | 2.44% (inactive)
O=C1C2C3CCCC3=C3CCCC3C2C(=O)N1c1cccc(Cl)c1 (configuration not stated) | 1.77% (inactive)
COc1ccc(C2Nc3cccc(O)c3C(=O)N2Cc2ccccc2)cc1COc1ccc(NC(C)=O)cc1 (configuration not stated) | 3.62% (inactive)
CC(NC(=O)COC(=O)c1ccco1)C12CC3CC(CC(C3)C1)C2 (configuration not stated) | 3.79% (inactive)
O=C1C2C3CCCC3=C3CCCC3C2C(=O)N1c1ccccc1Cl (configuration not stated) | 1.18% (inactive)
O=C(COC(=O)C12CC3CC(CC(Br)(C3)C1)C2)NCc1ccco1 | 4.71% (inactive)
O=C(COC(=O)C12CC3CC(CC(Cl)(C3)C1)C2)NCc1ccco1 | 4.42% (inactive)
O=C(COC(=O)C12CC3CC(CC(C3)C1)C2)NCC1CCCO1 (configuration not stated) | 3.45% (inactive)
COc1cc(OC)cc(C(=O)N(Cc2ccco2)Cc2cccs2)c1 | 1.68% (inactive)
COc1ccc(C2Nc3ccccc3C(=O)N2Cc2ccco2)cc1COc1ccc([N+](=O)[O-])cc1 (configuration not stated) | 1.81% (inactive)
NC(=O)c1nsc(C(=O)N(CC(=O)NC2CCCC2)Cc2ccc3c(c2)OCO3)c1N | 3.37% (inactive)
Cc1sc2ncn(/N=C/c3cn(-c4ccccc4)nc3-c3ccccc3)c(=O)c2c1C | 2.31% (inactive)

— PubChem BioAssay AID1402 (National Center for Advancing Translational Sciences (NCATS), 2008)
